# The campaign covered roughly 320,000 compounds. About 1,300 (0.41%) were called active. About 3% were inconclusive and are not listed. How the calls were made is not given here. A selection follows. Measured potencies and affinities stand elsewhere.
# Assay: growth inhibition of non-replicating M. tuberculosis (AID 488890);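 further: plate controls were DMSO cells for no effect and high antibiotic wells for full effect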
# Conditions: Mycobacterium tuberculosis non-replicating, at 25 µM, stronger effect = higher value
row,SMILES,inhibition
1,CC1=C(CCN2CCN(C3CCCC3)C(CCO)C2)C(C)(C)CCC1 (stereo not given),54.5%
2,CC1=C(CCN2CCN(C(C)C)C(CCO)C2)C(C)(C)CCC1 (stereo not given),12.7%
3,CCOc1ccccc1NC(=S)N1CCC(c2nc3ccccc3o2)CC1,29.4%
4,COc1ccc(NC(=O)Cn2nnc(C(=O)NCc3ccco3)c2N)cc1,-3.46%
5,CCCC1(CCC)NC(=O)NC1=O,36.8%
6,O=C(CCc1ccccc1)NCc1ccncc1,7.15%
7,Cc1nc(Nc2ccc(S(N)(=O)=O)cc2)oc1C,71.4%
8,CSc1ccc(C(=O)C2CCCN(C(=O)c3nonc3C)C2)cc1 (stereo not given),62.8%
9,CSc1ccc(C(=O)C2CCCN(C(=O)c3ccc4c(c3)OCO4)C2)cc1 (stereo not given),71.2%
10,C=CCN(CC=C)C(=O)C1CC(=O)N(c2ccc(Br)cc2)C1 (stereo not given),0.89%
11,O=c1cc(NS(=O)(=O)c2ccccc2)nc(SCc2c(Cl)cccc2Cl)[nH]1,-0.92%
12,O=C(NNc1cccc(Cl)n1)Nc1ccc(F)cc1,9.17%
13,CCCCC(=O)N(CCOC)c1nnc(-c2ccc(OC)cc2)s1,11.8%
14,CCC(=O)N1c2ccc(S(=O)(=O)N3CCN(CC)CC3)cc2CC1C (stereo not given),-2.95%
15,Cc1nc2c(=O)oc3ccccc3c2n1-c1ccccc1,66.8%
16,Cn1c(C(F)(F)F)nc2c(=O)oc3ccccc3c21,71.2%
17,Cc1cc(Cl)c2oc(C(=O)N3CCN(c4cccc(C)n4)CC3)c(C)c2c1,22.3%
18,O=C(NN=C1CCCC1)c1ccccc1O,8.13%
19,CCOC(=O)N1CCC(=NNC(=O)c2cc3ccccc3cc2O)CC1,31.9%
20,N=c1n(Cc2ccccc2)c2ccccc2n1CC(O)c1ccco1 (stereo not given),2.91%
21,Cc1ccc(Cn2c(=N)n(CC(O)c3ccco3)c3ccccc32)cc1 (stereo not given),18.9%
22,CC1CCC/C(=C\Nc2ccc(O)cc2)C1=O (stereo not given),13.7%
23,CC1CCC/C(=C\Nc2ccc(C(=O)O)cc2)C1=O (stereo not given),-12.5%
24,O=C1c2cccc(OCC(=O)N3CCCc4ccccc43)c2CCN1Cc1cccnc1,15.4%

row,SMILES,inhibition
1,O=C(NC1CCCCC1)c1cc(-c2cccs2)on1,43.1%
2,O=C(NC1CCCC1)c1cc(-c2ccccc2O)on1,4.68%
3,CN(Cc1cccs1)C(=O)COC(=O)CNC(N)=O,2.55%
4,O=C(c1ccccc1)c1cncc(Br)c1,19%
5,CCc1ccc(C(=O)c2cncc(Br)c2)cc1,70%
6,Cc1ccc(C)n1-c1ccc(N2CCOCC2)c([N+](=O)[O-])c1,-3.61%
7,Cc1nn(C)c(C)c1NC(=S)Nc1ccc(S(=O)(=O)Nc2ncccn2)cc1,-12.7%
8,CCC/C=C(\CCC)C(NC(=O)CCc1ccccc1)c1ccc(C(F)(F)F)cc1 (stereo not given),-8.64%
9,Cc1ccc(O)c(C)c1,-0.5%
10,Cc1cc(C(c2ccc(O)cc2)c2cc(C)c(O)cc2C)c(C)cc1O,19.6%
11,CN(C)CCCn1c(-c2ccccc2)nc(=S)c2c1CCCC2,3.62%
12,CN(C)CCN1C(=O)C2C(C(=O)Nc3cc(Cl)cc(Cl)c3)C3C=CC2(O3)C1C(=O)NC1CCCCC1 (stereo not given),5.38%
13,COc1ccc(OCCCC(=O)OCC(=O)Nc2nnc(-c3ccccc3)o2)cc1,24.6%
14,CC(C)c1ccc(OCC(=O)NCCO)cc1,-10.9%
15,Clc1ccccc1N1CCN(Cc2ccc(Br)o2)CC1,19.6%
16,Cc1cccc(N2CCN(Cc3ccoc3)CC2)c1C,11.8%
17,Cc1cccc(N2CCN(Cc3ccc(Br)o3)CC2)c1C,51.8%
18,Cc1ccccc1N1CCN(Cc2cc3c(cc2[N+](=O)[O-])OCO3)CC1,45.5%
19,Cc1ccccc1N1CCN(Cc2ccc(Br)o2)CC1,35.5%
20,Cc1ccc(CN2CCN(c3ccccc3Cl)CC2)o1,-0.79%
21,CCOc1ccc(N=C2SCC(=O)N2CC)cc1,25.3%
22,O=C(Nc1cccc([N+](=O)[O-])c1)NC1CCS(=O)(=O)C1 (stereo not given),-1.42%
23,CSc1ccccc1NC(=O)CN(C)CC(=O)Nc1c(F)cccc1F,6.62%
24,O=C1c2cccc3cccc(c23)C(=O)N1CCCc1n[nH]c(=S)n1-c1ccccc1,-14.7%

row,SMILES,inhibition
1,C=CCN(C)NC(=O)Nc1ccccc1,6.98%
2,Cc1c(NC(=O)CCCCCN2C(=O)c3ccccc3C2=O)c(=O)n(-c2ccccc2)n1C,-3.66%
3,COc1cc(C(=O)N2CCC(NC(=O)C(Cc3ccccc3C)NC(C)=O)CC2)cc(OC)c1OC (stereo not given),3.5%
4,Cc1nc([N+](=O)[O-])cn1CC(=O)c1ccc(Cl)cc1,-12.5%
5,Cc1nc([N+](=O)[O-])c(Br)n1CC(=O)c1cccc([N+](=O)[O-])c1,68.4%
6,COC(=O)Cn1c(C)nc([N+](=O)[O-])c1Br,-5.82%
7,Cc1c(Br)c([N+](=O)[O-])nn1CC(=O)c1ccccc1,-6.01%
8,COc1ccc(OC)c(C(c2nnnn2CC2CCCO2)N2CCN(C)CC2)c1 (stereo not given),9.88%
9,COc1ccc(F)cc1S(=O)(=O)Nc1ccncc1,10.8%
10,N/C(COc1ncn(-c2ccccc2)n1)=N\S(=O)(=O)c1ccccc1,20.4%
11,CCOC(=O)C1CCCN(Cc2nc(N)nc(Nc3ccccc3)n2)C1 (stereo not given),42%
12,O=C(NC1CCCC1)c1nc2c(nnn2Cc2ccccc2Cl)c(=O)[nH]1,79.4%
13,O=C(NC1CC1)c1nc2c(nnn2Cc2ccccc2Cl)c(=O)[nH]1,17.4%
14,Cn1c(CCc2ccccc2)nnc1SCC(=O)N1CCCC1,-11.6%
15,N#CC(C#N)=c1ccc2c(c1)N1C(c3ccccc3)=CC(c3ccccc3)C3CCCCC31N=2 (stereo not given),-0.07%
16,O=C1NC2(CCCCC2)N=C1c1ccccc1,-21.1%
17,CCOc1ccc(OCC(O)CNC2CCN(Cc3ccccc3)CC2)cc1 (stereo not given),35%
18,CC(C)(c1ccccc1)c1ccc(OCC(O)CN2CCCC2)cc1 (stereo not given),50%
19,CC(C)(C)c1ccc(-n2ncc3c2CCCC3NC(=O)CN2CCOC2=O)cc1 (stereo not given),10.9%
20,COC(=O)Nc1ccc(S(=O)(=O)N2c3ccccc3CCC2C)cc1 (stereo not given),47.6%
21,Cc1ccc(S(=O)(=O)N2CCC(C(=O)OC(C)C(=O)N(C)c3ccccc3)CC2)cc1C (stereo not given),36%
22,CCCCOc1ccc(Cn2c(=O)oc3ccccc32)cc1,59%
23,CC(C)Oc1ccc(Cn2c(=O)oc3ccccc32)cc1,72%
24,CCSc1ncc(C)cc1[N+](=O)[O-],-10.3%

row,SMILES,inhibition
1,O=C(c1cccs1)N1CCN(Cc2ccccn2)CC1,-6.8%
2,Cc1cccc(Cn2c(Cc3ccccc3)nc3ccccc32)c1,46.2%
3,COCCOc1cc(N)c(Cl)cc1Cl,10.4%
4,CCOC(=O)COc1cc(N2C(=O)CSCC2=O)c(Cl)cc1Cl,-8.36%
5,CN(C)/C=N/c1ncc(-c2ncc(C(F)(F)F)cc2Cl)cn1,-8.2%
6,CCn1nccc1C(=O)Nc1cccc(C)c1C,5.9%
7,COc1ccc(CC(C)CC(=O)Nc2ccc(OC)cc2)cc1 (stereo not given),49.1%
8,Cc1ccc2c(c1)c(C1=NC(=S)NC1=O)c(O)n2C,-2.45%
9,C=CCn1c(O)c(C2=c3ccccc3=NC2=O)sc1=Nc1ccc(O)cc1,30.7%
10,O=C1N=c2ccccc2=C1c1c(O)[nH]c2c(C(F)(F)F)cccc12,27.4%
11,O=C1N=c2ccccc2=C1c1[nH]c(=S)[nH]c1O,9.01%
12,C=CCn1c(O)c(N=O)c2ccccc21,-1.03%
13,CCn1c(O)c(C2=c3ccccc3=NC2=O)c2cc(Br)ccc21,73.8%
14,CC(C(=O)N1CCN=C1c1ccccc1)N1C(=O)c2ccccc2C1=O (stereo not given),-7.08%
15,O=C(CN1C(=O)NC2(CCCCC2)C1=O)Nc1ccc(Cl)cc1,-0.81%
16,C/C(=N/NC(=O)CCC(=O)Nc1ccc(Br)cc1)c1ccc(Br)cc1,-21.4%
17,O=C(NCc1ccccc1)c1ccco1,64.3%
18,O=C(NNC(=O)c1ccco1)c1ccccc1,-6.91%
19,Cc1ccc(/C=C2\SC(=S)N(CCC(=O)NCCCN3CCOCC3)C2=O)cc1,8.18%
20,CCOc1ccc(C(=O)c2cc([N+](=O)[O-])ccc2Cl)cc1,6.56%
21,O=C(c1ccc(S(=O)(=O)Nc2ccccc2)cc1)N1CCC1,-11.7%
22,CCCNC1=C(C)C(=O)C2=C(C1=O)C(COC(N)=O)[C@]1(OC)C3NC3CN21 (stereo not given in full),55.1%
23,COc1ccc(CCNC(=O)c2cc3cccc(OC)c3oc2=O)cc1OC,0.35%
24,COc1cccc2cc(C(=O)NCc3ccc(Cl)cc3)c(=O)oc12,57.8%

row,SMILES,inhibition
1,CCN(CC)c1ccc2cc(C(N)=O)c(=N)oc2c1,31.1%
2,CCN(CC)c1ccc2cc(C(C)=O)c(=O)oc2c1,3.33%
3,Cn1c(=O)c(=O)n(C)c2cc(S(=O)(=O)N3CCN(Cc4ccccc4)CC3)ccc21,5.19%
4,Nc1nc(-c2ccc3ccccc3c2)c(C2(O)C(=O)Nc3c(Br)cc(F)cc32)s1 (stereo not given),0.16%
5,COc1ccc(Cl)cc1NC(=O)CSc1nc(=O)n(CCN(C)C)c2c1CCCC2,16.1%
6,Clc1ccccc1N/N=C/c1ccc2c(c1)OCO2,28.4%
7,CCC(=O)N(C1=C(NC(C)C)C(=O)c2ccccc2C1=O)C(C)C,8.66%
8,CC(=O)N(C1=C(N)C(=O)c2ccccc2C1=O)c1ccccc1,4.83%
9,CC(CCc1ccccc1)NC(=O)CN(C)Cc1ccc(F)cc1 (stereo not given),18%
10,CN(CC(=O)NCCc1ccc(F)cc1)Cc1ccccc1,20.9%
11,COC(=O)/C(=C/c1c[nH]c2ccccc12)[N+](=O)[O-],9.02%
12,COc1ccc2cc(Br)ccc2c1CC(=O)NCC1CCCO1 (stereo not given),14.2%
13,O=S(=O)(c1ccc2c(c1)OCCO2)N1CCN(S(=O)(=O)c2ccco2)CC1,16.7%
14,c1ccc(CSc2ccc(-c3ccccn3)nn2)nc1,36.2%
15,c1ccc(-c2ccc(SCc3cccnc3)nn2)nc1,63.6%
16,CCOC(=O)/C=C/C(=O)OCC(=O)Nc1ccc(Cl)cn1,0.76%
17,CS(=O)(=O)c1cnc(-c2ccccc2)nc1Oc1ccc(Cl)cc1,-7.01%
18,O=P(O)(CCc1ccncc1)CN1CCCCC1,-7.55%
19,COc1cccc2c(N/N=C/c3ccccc3)cc(C)nc12,3.67%
20,COc1ccc(Nc2cc(C)nc3ccccc23)cc1,36.9%
21,COc1ccc2nc(C)cc(NCc3ccc(F)cc3)c2c1,38.9%
22,Cc1cc(N/N=C/c2ccc(N(C)C)cc2)c2ccccc2n1,-1.58%
23,COc1ccccc1/C=N/Nc1cc(C)nc2ccc(C)cc12,-9.66%
24,COc1ccc(Nc2cc(C)nc3ccc(OC)cc23)cc1,41.2%
